The campaign covered roughly 300,000 compounds. About 37,000 (12%) were called active. The list comes from a sample in which actives are over-represented; it also holds similar structures and randomly drawn compounds. Values without a mark were called inactive. Rule as the data show it: active = max response mostly above about 13% (no sharp cut-off); inactive = mostly below about 14%.

The experiment in a line: Cycloheximide Counterscreen for Small Molecule Inhibitors of Shiga Toxin. Also: read at 38.3 µM for the half of the compounds with a filed dose; 0% is about no effect. To be noted: cell reporter, cycloheximide protein synthesis inhibition counterscreen; stronger effect = higher value. On the technique in general: Counterscreens check selectivity or assay interference.
Turning to `COCCCNc1nc2ccccc2nc1NS(=O)(=O)c1ccc(F)cc1`, the max response is -1.37%.
Regarding `Cc1nn(Cc2ccc(Cl)cc2)c(Cl)c1/C=N/NC(=O)c1cccnc1`, the max response was -2.03%.
As for `Cc1c(C(=O)N2CCCc3ccccc32)oc2ccccc12`, the max response is 18.8% (active).
The result for `CC1CCN(CC(O)COc2ccc(C(=O)c3ccccc3)cc2)CC1` (centres undefined) reads -1.82%; that for `COc1ccc(C(=O)NC(C)Cn2nc(C)cc2C)cc1OC1CCN(C(C)=O)CC1` (centres undefined), -1.29%; that for `Cc1cc(C)c(C#N)c(Nc2cccc(Br)c2)n1`, 0.576%.
Regarding `C=CCNc1nc(C)nc(OC)n1`, the max response was -3.36%.
Turning to `C=CCN1C(=O)NC(=O)/C(=C/c2ccc(OCC(=O)Nc3ccc(C)cc3)cc2)C1=O`, the max response is 14.5% (active).
Take `CN(CC#CCC(c1ccccc1)c1ccccc1)C(C)(C)C`: the max response is -2.81%.
For the molecule `Oc1cccc(/C=N/Nc2ccc(Cl)nn2)c1O`, the max response was 43.2% (active).
With `COc1ccc(CN(C)C(C)C(=O)NC2CCCc3ccccc32)cc1` (centres undefined) the figure was 4.63%.
Take `COc1ccc(OC)c(NC(=O)CSc2nc(-c3ccccc3)cc(=O)[nH]2)c1`: the max response was -6.47%.
The result for `O=C1NCC(=O)N(Cc2ccccc2)/C1=C/c1ccccc1` reads -7.39%.
Turning to `CN(C)C(=O)c1nc2ccc(Cl)cn2c1CNCc1cccc(OC(F)(F)F)c1`, the max response is 0.689%.
Turning to `O=C(CC1SCCNC1=O)Nc1ccc(Cl)c(Cl)c1` (centres undefined), the max response is 17.5%.
The result for `CCN(CC(=O)NC(=O)NCc1ccccc1)Cc1nc2ccccc2c(=O)[nH]1` reads -2.64%; that for `O=C(NCc1cccnc1)C(=O)Nc1nc(-c2ccccc2)cs1`, 39.9% (active).
Consider `CC(C)c1ccc(NC(=S)NNc2ccc(Cl)c(C(=O)O)c2)cc1`, for which the max response was 38% (active).
With `O=C(COc1ccc(Cl)cc1)NCCSc1ccccc1`, the max response is -2.45%.
For `Cc1ccc2nc(SCC(=O)NC3CCCC3)[nH]c2c1`, the max response is -3.78%.
For `CCCCn1ccnc1C(=O)c1cccc(S(=O)(=O)N2c3ccccc3CC2C)c1` (centres undefined), the max response is -2.53%.
As to `Cc1ccc(-c2nnc(SC(C)C#N)n2N)cc1` (centres undefined), the max response was 5.06%.
Take `COc1ccc(-c2csc(N3CCN(Cc4ccc5c(c4)OCO5)CC3)n2)cc1`: the max response is -4.44%.
As to `CCOC(=O)c1ccc(NC(=O)c2cccnc2)cc1`, the max response is 38.1% (active).
With `N#C/C(=C\c1cccnc1)C(=O)Nc1ccc(SC(F)F)cc1` the figure was -2.71%; with `CC(C)CC(CCc1ccccc1)OS(N)(=O)=O` (centres undefined), 2.53%; with `COc1ccc(/C=N/NC(=O)c2ccc3c(c2)OCCO3)c(OC)c1`, 56% (active).
With `Cc1cc(C(=O)CSc2nc(N)cc(=O)[nH]2)c(C)n1Cc1ccco1` the figure was -1.02%; with `CC1=NN(c2ccc(Cl)c(C(=O)O)c2)C(=O)/C1=C/c1ccc(-c2ccccc2[N+](=O)[O-])o1`, -3.39%; with `CC(Oc1ccccc1[N+](=O)[O-])C(=O)N/N=C/c1ccoc1` (centres undefined), -2.14%.
For the molecule `O=C(CCC(=O)n1ncc2ccccc21)NCc1ccccc1Cl`, the max response is -1.42%.
Consider `COc1ccc(NC(=O)Cn2c(-c3ccc(OC)cc3)cn(-c3ccc(C)cc3)c2=O)cc1`, for which the max response is 27.2% (active).
For `COc1ccc2nc(Nc3nc(-c4ccncc4)cs3)sc2c1`, the max response was 21.5%.
In the case of `CC(=O)Nc1ccc(/C=C/C(=O)c2ccccc2)cc1`, the max response was 30.5% (active).
With `COc1ccc(Cc2nnnn2CC(=O)O)cc1` the figure was -1.14%.
Turning to `COc1cc(Cl)c(C)cc1NC(=O)CN1CCCCCC1`, the max response is 0.423%.
As to `Cc1cccc(/C(N)=N/OC(=O)c2ccccc2Cl)c1`, the max response was 37% (active).
Regarding `CC(=O)c1cccc(NC(=S)N2CCCC2)c1`, the max response is 0.199%.
Take `Brc1ccc(-c2noc(-c3ccccc3)n2)o1`: the max response is 60.7% (active).
For the molecule `COC(=O)c1ccc(NC(=O)C23CC4CC(C2)CC(n2cnc(Cl)n2)(C4)C3)cc1`, the max response is 3.9%.
Take `O=S(=O)(NCc1ccc(Cl)cc1Cl)c1cccs1`: the max response was 14.3% (active).
In the case of `COc1ccc(C(=O)Nc2cc(C)c(NC(=O)c3ccccc3OC)cn2)cc1`, the max response was 9.29%.
With `C/C(=N\N)c1c(-c2ccccc2)c2cc(Br)ccc2[nH]c1=O`, the max response is 1%.
Take `O=C(NCc1ccccn1)c1cc(Br)ccc1Cl`: the max response was 17.7%.
Take `O=C(Cc1ccc(Cl)cc1)NC1CCS(=O)(=O)C1` (centres undefined): the max response was -0.92%.
Consider `O=C(COC(=O)c1ccccc1C(=O)c1ccccc1)c1ccco1`, for which the max response is 8.15%.
Consider `CCc1ccccc1NC(=O)/C(=C/c1ccccc1)c1ccccc1`, for which the max response was 8.5%.
On to `NNC(=O)c1ccc(Cl)cc1Cl`, for which the max response was 9.54%.
For the molecule `CCCc1nc2ccccc2c(=O)n1/N=C/c1ccc(O)c(O)c1`, the max response was -1.03%.
`CCC(=O)N1CCN(c2ccccc2NC(=O)COc2cccc(C)c2C)CC1`: the max response was -0.942%.
`COc1ccc(C(=O)OCC(=O)NCCCc2ccccc2)cc1OC`: the max response is 0.591%.
As for `Cc1cc(OC(C)C(=O)Nc2ccc(S(=O)(=O)Nc3onc(C)c3C)cc2)cc(C)c1Cl` (centres undefined), the max response is -2.3%.
As to `Fc1ccc2[nH]c3c(N4CCSCC4)ncnc3c2c1`, the max response was 5.04%.
Regarding `Cc1c(C)n(Cc2ccc(Cl)cc2)c2ccc(C(=O)NCCCN3CCOCC3)cc12`, the max response is -6.61%.
With `COc1cccc(NC(C)=[N+](C)CCNS(=O)(=O)c2ccc(Cl)cc2)c1`, the max response was 43.4% (active).
Regarding `COc1ccccc1C(=O)Nn1c(-c2cccs2)nc2ccccc2c1=O`, the max response is 2.63%.
With `CC(C)n1c(O)c(N=Nc2ccccn2)c2ccccc21` the figure was 4.74%.
Regarding `CC(=O)NCCC(=O)Nc1cc(S(=O)(=O)N2CCCCC2)ccc1Oc1cccc(C)c1`, the max response is -3.52%.
With `O=C(c1ccccc1)C(Cn1cncn1)C(Sc1ccccc1)c1ccccc1` (centres undefined) the figure was -6.69%; with `COc1ccc(C)cc1NC(=S)N1CCOCC1`, -2.32%.
The result for `O=C(Nc1ccccc1)C1CCN(C(=O)c2ccc(Br)cc2)CC1` reads 11.6%.
Take `C=C1CCN(C(CC(C)C)C(=O)NCc2cc(OC)c(OC)c(OC)c2)S(=O)(=O)c2ccccc21` (centres undefined): the max response was -2.25%.
Regarding `COc1ccc(-c2cc3nc(C)c(CCC(=O)NC(C)CCc4ccco4)c(C)n3n2)c(OC)c1` (centres undefined), the max response was 8.95%.
In the case of `Cc1ccccc1Cn1c2ccccc2c2cnn(CC(=O)NCc3ccco3)c(=O)c21`, the max response was 1.52%.
Turning to `NS(=O)(=O)c1ccc(Nc2nc(-c3ccccc3)cs2)cc1`, the max response is 18.5%.
With `O=C(/C=C/c1cn(-c2ccccc2)nc1-c1ccc2c(c1)OCCO2)NCCCN1CCOCC1` the figure was 13.7%; with `COc1ccccc1-c1sc2ccccc2c1-c1ccc(C(C)=O)cc1`, 25.3% (active); with `COc1ccc(/C=C/c2c(-c3cccc(C)c3)oc3ccc(-c4ccc5c(c4)OCO5)cc23)cc1`, -3.1%.
As for `COc1ccc(C(=O)N/N=c2\oc3ccccc3cc2C(N)=O)cc1`, the max response was 45%.
With `CC(Sc1nnc(-c2ccccc2F)n1C1CC1)C(N)=O` (centres undefined) the figure was -2.7%; with `O=c1c2c(nc3cc(-c4cccc(Cl)c4)[nH]n13)CCCC2`, 52.1% (active); with `CCCCCCCCCOC1OC(CO)C(O)C(O)C1NC(C)=O` (centres undefined), 2.49%.
Consider `COCCCNC(=O)[C@H]1N2C(=O)c3ccccc3C2SC1(C)C` (some centres undefined), for which the max response is -1.51%.
Turning to `CCOc1cc(CN2CCCC(CO)(Cc3ccc(F)cc3F)C2)ccc1OC` (centres undefined), the max response was -0.883%.
Take `Cc1ccc(NC(=O)c2sccc2C)cc1[N+](=O)[O-]`: the max response is 54.5% (active).
As for `Cc1ccc(C(=O)COC(=O)CCN2C(=O)C3C4CCC(C4)C3C2=O)cc1C` (centres undefined), the max response was 11.1%.
Consider `COc1ccc(CN2CC(C(=O)NCCc3ccc(Cl)cc3)CC2=O)cc1` (centres undefined), for which the max response was -3.25%.
`CC(C)[C@H](NC(=O)N1c2ccccc2NC(=O)[C@@H]1C(C)C)C(=O)N[C@H](C(=O)O)c1ccccc1`: the max response is 5.5%.
The result for `CCCCNC(=O)CCn1nc(-c2ccc(Cl)cc2)ccc1=O` reads -0.835%; that for `Cn1c(=O)c2c(nc(NCCc3ccccc3)n2Cc2ccccc2)n(C)c1=O`, -1.53%.
On to `CCN(CC)C(=O)CC1(c2ccccc2OC)CCOC(C(C)C)C1` (centres undefined), for which the max response was -2.61%.
In the case of `O=C(CN1CCN(S(=O)(=O)c2cc(Cl)ccc2Cl)CC1)c1ccc(O)c(O)c1`, the max response is 6.66%.
Turning to `O=[N+]([O-])c1cccc(Nc2c3ccccc3nc3ccccc23)c1`, the max response was 4.55%.
With `CCc1cccc(CC)c1NC(=O)COc1ccccc1C(=O)c1cc(C#N)c(=O)n(C2CCCCC2)c1`, the max response is 5.88%.
For the molecule `COc1ccc(C(=O)OCC(=O)NC(=O)CCSc2ccccc2)cc1`, the max response is 3.82%.
With `O=C(NCc1ccc2c(c1)OCO2)c1ccc(Cl)s1`, the max response is 17.6% (active).
In the case of `CCOc1ccc2c(c1)c(=O)c(S(=O)(=O)c1ccc(C)cc1)cn2CC`, the max response was -0.573%.
Consider `COc1cccc(OC)c1C(=O)NC(=S)NCc1ccco1`, for which the max response was 5.2%.
Consider `CC(=O)Nc1ccc(C(=O)C(Cc2ccccc2)N(C)C)cc1` (centres undefined), for which the max response is 9.54%.
On to `Cc1cc(C)n(-c2ccc(NC(=O)C3CCCCN3C(=O)c3cccs3)cc2)n1` (centres undefined), for which the max response is 7.2%.
As for `CCOC(=O)N1CCN(C(=O)c2ccccc2N(Cc2ccccc2)S(=O)(=O)c2ccc(OC)cc2)CC1`, the max response is -5.35%.
For `COC(=O)C1=C(C)NC2=C(C(=O)c3ccccc32)C1c1ccc(-c2ccc(C(=O)O)cc2)o1` (centres undefined), the max response is 28.7% (active).
For `Cc1nc(C)c(-c2nnc(-c3cccc(S(=O)(=O)N(C)C)c3)o2)cc1C(=O)NN`, the max response is -1.43%.
The result for `CCc1nnc(NC(=O)c2nc3nccc(C)n3n2)s1` reads -2.71%.

For the origin of these results see PubChem BioAssay AID2314 (National Center for Advancing Translational Sciences (NCATS), 2010).
